These results are taken from PubChem BioAssay (Tox21).

Unmarked numbers belong to inactive results. A call without a number means that no potency is given here. Activity calls are given as the source filed them. Calls come from the whole dose curve.
Potency is the fitted concentration of half-maximal effect.

This test is described as follows: qHTS assay to identify small molecule agonists of the sonic hedgehog signaling (Shh) pathway (AID 1259368).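 For activity change: NIH/3T3-derived 3T3Gli1-Luc cells carrying a stable Gli1-driven firefly luciferase reporter.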 Note: nearly all actives have a fitted effect of over 15% in size. As to conditions: NIH/3T3 Gli1-Luc reporter, luciferase, 24 h; series mostly up to 92.4 µM; activity change: at the top concentration. An excerpt:
National Center for Advancing Translational Sciences [NCATS]
NIH Chemical Genomics Center [NCGC]
U.S. Environmental Protection Agency [EPA]
National Institutes of Environmental Health Sciences [NIEHS]
National Toxicology Program [NTP]
The sonic hedgehog (Shh) pathway is essential for normal embryonic development. Dysregulation of the Shh pathway can cause severe developmental defects in organs. Therefore chemicals that interfere with the pathway are potential developmental toxicants. A cell line designated 3T3Gli1-Luc (DMB/OARSA/CFSAN/FDA, Laurel, MD), a NIH/3T3 derived clone containing stably integrated Gli1-Luc reporter is used to detect chemical interference of the Shh pathway, by changes in the expression of the firefly Luc gene under the control of the Gli1 transcriptional response element. This cell line was used to screen Tox21 libraries for identifying and prioritizing the potential developmental toxicants that interfere Shh pathway.
3T3 Gli1-Luc cells were dispensed at 2,000 per well in 5uL of culture medium into white solid bottom 1536-well plates (Greiner Bio-One, Monroe, NC) using a Multidrop Combi (Thermo Scientific, Waltham, MA) dispenser. The assay plates were incubated at 37 C and 5% CO2 for 4hr, and then 23nL of compounds dissolved in DMSO and positive control were transferred using a Pintool station (Wako, San Diego, CA). The assay plates were incubated at 37C and 5% CO2 for 24hr. For luciferase read, 4uL of Amplite Luciferase reporter gene assay reagent (AAT Bioquest, Inc. Sunnyvale, CA) was added to each well of the assay plates using Flying Reagent Dispenser (FRD, Aurora Discovery, San Diego, CA) and incubated at room temperature for 30min. The luminescence signal was measured using a ViewLux plate reader (Perkin Elmer, Shelton, CT).
In general terms: Quantitative high-throughput screening tests each substance at several concentrations.
For the compound `Cc1cc2nc3c(=O)[nH]c(=O)nc-3n(C[C@H](O)[C@H](O)[C@H](O)CO)c2cc1C`, the Potency result is “inactive”.
Turning to `COC(=O)c1ccccc1`, the Potency entry was “inactive”.
For `CCCCCCCCCC(=O)OC`, the Potency result was “inactive”.
Same read-out and setting: in the case of `CC(=O)O[C@]1(C(C)=O)CC[C@H]2[C@@H]3C=C(Cl)C4=CC(=O)[C@@H]5C[C@@H]5[C@]4(C)[C@H]3CC[C@@]21C` it was “inactive”; in that of `O=C(c1ccccc1)c1ccc(O)cc1O`, “inactive”.
Take `COC(C)COC(C)COC(C)CO` (stereo not given): the Potency result is “inactive”.
For the compound `CC(C)(C)NC(=O)[C@H]1CC[C@H]2[C@@H]3CC[C@H]4NC(=O)C=C[C@]4(C)[C@H]3CC[C@]12C`, the Potency result is “inactive”.
Regarding `O=C1c2cccc(O)c2C(=O)c2c(O)cccc21`, the Potency result was “inactive”.
As to `CC1=CC2C3CC(C=C3C)C2C1` (stereo not given), the Potency entry is “inactive”.
`CN(C)C(=N)N=C(N)N`: the Potency result is “inactive”.
`CC(C)=CCC/C(C)=C\CO`: the Potency result is “inactive”.
Turning to `Brc1cc(Oc2cc(Br)c(Br)c(Br)c2Br)c(Br)c(Br)c1Br`, the Potency result was “inactive”.
Consider `O=C=Nc1ccc(Cc2ccc(N=C=O)cc2)cc1`, for which the Potency entry was “inactive”.
Still for that read-out and setting: in the case of `CC(=O)CC/C=C(\C)CCC=C(C)C` it was “inactive”; in that of `c1ccc2c(c1)Oc1ccccc1S2`, “inactive”.
Regarding `Cc1ccc(C(=O)c2cc(O)c(O)c([N+](=O)[O-])c2)cc1`, the Potency result is “inactive”.
Take `C[C@]12CC[C@H]3[C@@H](CCC4=CC(=O)CC[C@@]43C)[C@@H]1CC[C@@H]2C(=O)CO`: the Potency result is “inactive”.
For the compound `c1ccc2c(c1)c1cccc3ccc4cccc2c4c31`, the Potency result is “inactive”.
As to `Cn1cnc([N+](=O)[O-])c1Sc1ncnc2nc[nH]c12`, the Potency entry is “inactive”.
As for `OC1CCCCCCCCCCC1`, the Potency result was “inactive”.
The same measure, in the same setting: in the case of `O=C(OCc1ccccc1)c1ccccc1O` it was “inactive”.
Turning to `Cc1c(OCC(F)(F)F)ccnc1CS(=O)c1nc2ccccc2[nH]1` (stereo not given), the “activity change” value was 4.57% [at 42.5 µM, active compounds read high].
For `COc1ccccc1/C=C/C=O`, the Potency result is “inactive”.
Take `c1ccc(Nc2ccccc2)cc1`: the Potency result is “inactive”.
Regarding `c1ccncc1`, the Potency result is “inactive”.
The same measure, in the same setting: then `O=C(COc1ccc(Cl)cc1)N1CCN(Cc2ccc3c(c2)OCO3)CC1`, with “inactive”.
Turning to `Nc1ccc(Cl)cc1Cl`, the Potency entry is “inactive”.
Take `C[Si](C)(C)O[Si](C)(C)C`: the Potency entry is “inactive”.
With `C/C=C/C(=O)O`, the Potency result is “inactive”.
Consider `Cc1c(C(N)=O)cc([N+](=O)[O-])cc1[N+](=O)[O-]`, for which the Potency entry is “inactive”.
With `O=C1OC2(c3cc(Br)c(O)c(Br)c3Oc3c2cc(Br)c(O)c3Br)c2c(Cl)c(Cl)c(Cl)c(Cl)c21`, the Potency result is “inactive”.
For the compound `CCOC(=O)C(C#N)=C(c1ccccc1)c1ccccc1`, the Potency entry is “inactive”.
Same read-out and setting: in the case of `NNc1ccc(C(=O)O)cc1` it was 5.5 µM (active); in that of `C#C[C@]1(O)CC[C@H]2[C@@H]3CCc4cc(OC)ccc4[C@H]3CC[C@@]21C`, “inactive”; in that of `COC(=O)Nc1nc2ccc(S(=O)c3ccccc3)cc2[nH]1` (stereo not given), “inactive”.
On to `CCC(C)(O)CCCC(C)C` (stereo not given), for which the Potency result was “inactive”.
Regarding `CCCCOCCOCCO`, the Potency entry was “inactive”.
Still for that read-out and setting: then `CN(C)c1nc(N(C)C)nc(N(C)C)n1`, with “inactive”; and `CC(C)OC=O`, with “inactive”.
For `CCCCOCCOCCOCCO`, the Potency result was “inactive”.
